Laboratory results taken from publication PMC4336329 (PLoS ONE, 2015).
About 14,000 (4.5%) of roughly 310,000 compounds showed an effect of 50% or more. Effects have a minus sign here. This excerpt belongs to a sample that is enriched for strong results.

target: human ether-à-go-go-related gene (hERG) potassium channel (human, UniProt Q12809); assay: primary screen, population patch clamp on CHO cells stably expressing hERG; higher = less effect of the substance
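Note: peak tail current of the secondary pulse compared with the same well before compound.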

Chain of human ether-à-go-go-related gene (hERG) potassium channel (Q12809 whole entry, looked up): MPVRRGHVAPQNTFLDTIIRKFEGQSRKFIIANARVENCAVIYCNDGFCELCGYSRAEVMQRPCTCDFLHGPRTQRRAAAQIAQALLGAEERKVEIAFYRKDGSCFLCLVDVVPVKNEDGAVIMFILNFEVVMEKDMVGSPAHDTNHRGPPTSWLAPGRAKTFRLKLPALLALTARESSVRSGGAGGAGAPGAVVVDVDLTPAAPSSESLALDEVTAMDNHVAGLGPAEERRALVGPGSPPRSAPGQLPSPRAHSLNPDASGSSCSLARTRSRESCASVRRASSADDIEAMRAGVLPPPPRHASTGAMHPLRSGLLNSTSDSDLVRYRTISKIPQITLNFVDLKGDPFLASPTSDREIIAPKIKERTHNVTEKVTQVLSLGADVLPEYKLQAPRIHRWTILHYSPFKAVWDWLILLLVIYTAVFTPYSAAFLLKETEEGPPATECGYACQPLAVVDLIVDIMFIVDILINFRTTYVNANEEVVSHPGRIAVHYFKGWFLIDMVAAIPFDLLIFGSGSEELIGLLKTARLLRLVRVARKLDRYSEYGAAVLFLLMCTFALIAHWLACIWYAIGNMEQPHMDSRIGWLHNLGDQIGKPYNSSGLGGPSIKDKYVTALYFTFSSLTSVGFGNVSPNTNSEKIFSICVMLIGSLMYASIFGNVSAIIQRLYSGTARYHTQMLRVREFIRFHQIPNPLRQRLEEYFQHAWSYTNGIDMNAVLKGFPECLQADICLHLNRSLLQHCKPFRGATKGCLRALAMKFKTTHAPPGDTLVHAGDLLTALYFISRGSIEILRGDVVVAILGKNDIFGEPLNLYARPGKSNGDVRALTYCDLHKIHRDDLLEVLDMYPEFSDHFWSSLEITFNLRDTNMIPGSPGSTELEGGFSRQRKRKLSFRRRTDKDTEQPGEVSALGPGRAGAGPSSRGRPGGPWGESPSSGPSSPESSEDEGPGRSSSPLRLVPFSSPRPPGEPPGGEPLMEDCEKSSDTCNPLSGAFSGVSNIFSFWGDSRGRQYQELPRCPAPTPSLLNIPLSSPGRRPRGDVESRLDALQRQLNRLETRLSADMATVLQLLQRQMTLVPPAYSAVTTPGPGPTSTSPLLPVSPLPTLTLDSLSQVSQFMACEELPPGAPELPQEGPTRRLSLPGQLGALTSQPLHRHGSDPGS

| Structure (SMILES) | hERG current change (%, negative = inhibition) at 10uM [%] |
| --- | --- |
| CNC(=O)CSc1nnc(-c2ccco2)n1-c1cc(C)ccc1C | -2.95 |
| Cn1c(=O)c([N+](=O)[O-])c(NCc2ccccc2)c2ccccc21 | 9.94 |
| CN1CCN(c2ccccc2NC(=O)c2ccc(-c3ccc(Cl)c(Cl)c3)o2)CC1 | -3.73 |
| CCN(CC)CC(C)OC(=O)c1cc(OC)c(OC)c(OC)c1.Cl (centres unmarked) | -11.5 |
| CCN(CC(=O)NC(C)C)C(=O)[C@@H](NC(=O)c1ccco1)C(C)C | 11.5 |
| NS(=O)(=O)c1ccc(CCNC(=O)COC(=O)CCSc2ccc(Cl)cc2)cc1 | -18.5 |
| CCOc1ccc(NC(=O)CN(C)C(=O)c2c(-c3c(F)cccc3Cl)noc2C)cc1OCC | -3.83 |
| N/C(=N\O)c1ccccc1-n1cccc1 | 25.7 |
| CCOC(=O)c1cc(-c2ccc3c(c2)OCCO3)n[nH]1 | 20.3 |
| N#Cc1cc2c(nc1SCC(=O)Nc1ccc(Cl)cc1)C1CCN2CC1 | -7.69 |
| CC(C)c1nc2oc3c(NCc4ccccn4)ncnc3c2c2c1COC(C)(C)C2 | 5.62 |
| COc1ccc(/C=C/C(=O)NCC(=O)N/N=C/c2cccs2)cc1 | 0.0661 |
| COc1cccc(NC(=O)C2(S(=O)(=O)c3ccc(Cl)cc3)CC2)c1 | -15.9 |
| CN(C)CC/C=C1/c2ccccc2Sc2ccc(Cl)cc21.Cl | -56.8 |
| CCN(c1cccc(C)c1)S(=O)(=O)c1ccc2c(c1)NC(=O)CS2 | -7.28 |
| CCn1c(N2CCN(C(=O)c3ccco3)CC2)nc2ccccc21 | -50.7 |
| CC(C)(C)c1cnnn1-c1ccc(NC(=O)c2ccc3c(c2)OCO3)cc1 | -17.4 |
| Cl.Oc1ccc(C2=CCNCC2)cc1O | 10.1 |
| Cc1ccc([N+](=O)[O-])c(OCCN2CCCCCC2)c1.O=C(O)C(=O)O | -34 |
| CN(CCOc1ccccc1)C(=O)C1CCC(=O)N(CCCN2CCCC2=O)C1 (centres unmarked) | 27.5 |
| CC(C)OCC1CO1 (centres unmarked) | 6.9 |
| Cc1nn(CC(=O)Nc2ccccn2)c(C)c1Br | 15.3 |
| Nc1nc(N)nc(-c2cc(C(F)(F)F)ccc2Cl)n1 | 11.9 |
| Cc1nn(C)c(C)c1CN(Cc1nc(CCC(C)C)no1)C(C)C | 13 |

| Structure (SMILES) | hERG current change (%, negative = inhibition) at 10uM [%] |
| --- | --- |
| CCOc1ccc(NC(=O)CN(C)C(=O)c2cc(C)nc3ccccc23)cc1OCC | -16.2 |
| O=c1[nH]c(CN2CCN(S(=O)(=O)c3ccccc3C(F)(F)F)CC2)nc2sc3c(c12)CCCC3 | 10.9 |
| Cc1ccc(-c2nn3c(C)nnc3c3ccccc23)cc1S(=O)(=O)N1CCN(CCO)CC1 | -74.5 |
| CCCCN(CC)C(=O)/C=C/c1cccc([N+](=O)[O-])c1 | -63.5 |
| CCn1ccnc1CNCc1ccc(OCC(O)CN(C)Cc2ccccc2)cc1 (centres unmarked) | -11.7 |
| CC1C(=O)C(C)C(c2ccco2)NC1c1ccco1.Cl (centres unmarked) | 13.9 |
| Cc1noc(C)c1C(=O)OCC(=O)c1cc(C)n(Cc2ccccc2Cl)c1C | -7.65 |
| CCCOC(=O)c1ccc(NS(=O)(=O)c2cccs2)cc1 | -6.88 |
| CC(C)Cn1cnc2c(c(-c3ccccc3)c(-c3ccccc3)n2Cc2ccco2)c1=N | -73.3 |
| Cc1ccc(Cn2c(=O)c3ccccc3n3c(CCC(=O)O)nnc23)cc1 | 10.9 |
| CCOC(=O)c1c(C)oc(/N=C/c2ccccc2O)c1C#N | 7.61 |
| O=C(CN1C(=O)c2cccc3cccc1c23)NCc1ccc2c(c1)OCO2 | -13.2 |
| C=CCc1ccc(OC(=O)c2ccccc2)c(OC)c1 | 5.73 |
| CNCc1ccccc1Sc1cccc2ccccc12.O=C(O)/C=C\C(=O)O | -45.4 |
| CCC(=O)c1ccc(OCC(=O)Nc2cc(S(=O)(=O)N3CCCCC3)ccc2N2CCN(CC)CC2)cc1 | -84.3 |
| CCN(CC)P(=S)(c1c(C)nc2ccccn12)c1c(C)nc2ccccn12 | -9.33 |
| N=c1c(C(=O)NC2CCCCC2)cc2c(=O)n3ccccc3nc2n1Cc1ccc(F)cc1 | -77 |
| CCOC(=O)c1cnc(-n2nc(C)cc2C)nc1Oc1ccc(C#N)cc1 | 21.3 |
| C/C(=N\NC(=O)C1CC1)c1ccc(OC(F)F)cc1 | 9.94 |
| Cc1cc(C)c(S(=O)(=O)NCc2cn3ccccc3n2)c(C)c1 | 4.96 |
| O=c1[nH]c(CN2CCCC2)nc2sc3c(c12)CCC3 | 20.5 |
| COCCNC(=O)CCc1nc2cccnc2n1Cc1ccc(OC)cc1 | 8.65 |
| O=C(O)C(=O)O.c1ccc2c(OCCCN3CCCCCC3)cccc2c1 | -65.8 |
